Most compounds without a hit are left out; they make up all but 7.8% or so of the library.
VACV Venus inh: inhibitors of vaccinia virus (Venus reporter); Potency, µM (titrated, usually from 36.5 µM), inactives show at the highest dose activity change, negative = inhibition, most hits filed as inhibitors; Vaccinia virus Venus reporter expression, fluorescence; hit rate 0.46% among 330,000; calls by dose curve; tested in A549 cells; note: potency is the fitted concentration of half-maximal effect; nearly all actives have a fitted effect of over 30% in size
Lassa entry inh: blocks Lassa virus binding to or entry into cells. Potency, µM (titrated, usually from 37.9 µM), inactives show at the top dose activity change, negative = inhibition, hits mostly inhibitors. hit rate 1.2% among 300,000. AID 540256. Lassa virus pseudotype entry inhibition, cell reporter; calls by dose curve; tested in HEK293 cells; note: potency is the fitted concentration of half-maximal effect; nearly all actives have a fitted effect of over 50% in size
HCV inhibitor: blocks hepatitis C virus. Huh7.5.1 HCVcc-Cre infection, luciferase reporter, 44 h. Potency, µM (top dose mostly 41.8 µM), inactives show top-dose activity change, negative = inhibition, most hits filed as inhibitors. hit rate 3.4% among 340,000. AID 651820; active = well fitted inhibition curve with a large enough effect; inconclusive = small, poorly fitted or top-dose-only effect, or another doubt; inactive = no such curve, though single readings can be large or run the other way; note: potency is the fitted concentration of half-maximal effect
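Reporter virus HCVcc-Cre (~0.5 moi) infects cells exposed to compound; seeding density 1,000 cells/well with 4 h settling beforehand. Luminescence, 15 sec read, taken 44 h post-infection following a 15 min RT substrate incubation.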
MARV entry inh: blocks Marburg virus binding to or entry into cells | Marburg virus pseudotyped entry inhibition, cell reporter | Potency, µM (top dose mostly 37.8 µM), for inactives: top-dose activity change, negative = inhibition, hits mostly inhibitors | hit rate 1.8% among 300,000 | AID 540276; calls by dose curve; tested in HEK293 cells; note: potency is the fitted concentration of half-maximal effect
Vaccinia mCherry: vaccinia inhibition (mCherry reporter); Vaccinia virus mCherry reporter infection, fluorescence; Potency, µM (series often up to 36.5 µM), for the others: top-dose activity change, negative = inhibition, actives largely listed as inhibitors; hit rate 0.63% among 310,000; AID 720579; calls by dose curve; tested in A549 cells; note: potency is the fitted concentration of half-maximal effect; nearly all actives have a fitted effect of over 35% in size
HCMV inh: inhibitors of human cytomegalovirus | HFF cells, HCMV-luciferase reporter, 72 h; active compounds read low | activity change, negative = inhibition, % at 57.5 µM | hit rate 4.5% among 410,000; in the data active = activity change below about -60%; inconclusive = no clear call, values can overlap the other calls; inactive = above about -39%
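Steps: HFFs plated, 16 h 37C; compounds added; HCMV-luciferase added to MOI 1 PFU/cell; 72 h 37C; OneGlo reagent, 5 min room temperature; luminescence read, normalized to controls.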
Starred values were filed as active, the others as inactive; i = inactive; ? = inconclusive; . = no result shown; ! = a repeat was not active; [ ] = remark or other dose. % is set by controls: 0 for no effect and ±100 for the full control effect.

SMILES	VACV Venus inh	Lassa entry inh	HCV inhibitor	MARV entry inh	Vaccinia mCherry	HCMV inh
CSCCC(c1nnnn1-c1ccc2c(c1)OCCO2)N1CCC(n2c(=O)[nH]c3ccccc32)CC1 (stereo not given)	-23%	.	.	.	-11%	-72*
COCCn1c(=O)[nH]c(=O)c2cc(C(=O)c3cc(Cl)ccc3O)cnc21	-4%	?	1.8µM*	-26%[46.1 µM]	-4%	.
CC1(C(=O)NCCc2c[nH]c3ccccc23)CCN1Cc1csc2ccccc12 (stereo not given)	3%	.	.	.	-5%	-17
O=C(c1cnn2c1NC(=C1CC1)C=C2C(F)F)N1CCc2ccccc21	-21%	.	.	.	-7%	.
COc1ccc2c(C(=O)CCl)c[nH]c2c1	.	.	?	.	.	-101*
COc1ccc2cc(C(=O)C3CCCN(C(=O)CSc4nnc(C)o4)C3)ccc2c1 (stereo not given)	-21%	-23%[46.1 µM]	?	?	i	-66*
C=CCn1c(SCC(=O)Nc2cccnc2Cl)nnc1-c1ccc(Cl)cc1	-23%	-30%	-4%	0%	-3%	-37
CC(c1ccc(Cl)cc1)N(CCN(C)C)c1ccccn1 (stereo not given)	.	.	.	.	.	-19
Cc1ccc(S(=O)(=O)c2c(N)n(/N=C/c3ccco3)c3nc4ccccc4nc23)cc1	.	?	?	?	.	-8
CCNC(=O)c1ccc2c(c1)S(=O)(=O)c1ccccc1C2=O	-18%	2%	-13%	7%	i	-11
O=C(NCCc1ccc(Cl)cc1)c1ccc(CS(=O)Cc2cccc(Cl)c2)o1 (stereo not given)	-15%	-8%[46.1 µM]	.	.	i	-64*
CCCN(C(=O)Cn1cnc2sc(C)c(S(=O)(=O)N3CCN(c4ncccn4)CC3)c2c1=O)c1cccc(C)c1	-9%	-9%[46.1 µM]	.	35%[46.1 µM]	-12%	-17
CCn1c(O)c(C2=NCCCC2)c2ccccc21	-20%	10%	?	?	.	6
O=S1(=O)c2c(F)cccc2OC(COc2ccccc2)CN1CCc1ccc(F)cc1 (stereo not given)	-12%	?	-26%	.	-2%	1
Cn1c(C(=O)N2CCCC(C(=O)N3CCN(c4ccccc4)CC3)C2)cc2sccc21 (stereo not given)	-2%	.	.	?	-13%	-28
CSc1ncccc1C(=O)NCC1Cc2cc(-c3cnccn3)ccc2O1 (stereo not given)	7%	.	.	.	-2%	.
COc1ccccc1CCC(=O)Nc1ccc2c(c1)c(=O)n(C)n2-c1cccs1	?	.	.	.	?	-84*
O=C(NCCc1ccccc1)c1ccc(CS(=O)(=O)c2ccc(Cl)cc2)o1	3%	-28%[46.1 µM]	19%	.	-3%	-60*!
CN(C)CCC(c1ccccc1)c1ccccn1 (stereo not given)	-8%	13%	5µM*!	?	-14%	-9
C=CCOC(=O)[C@H](C#N)c1nc2ccccc2nc1N1CCC(C(=O)OCC)CC1	.	.	.	-4%	.	.
NC(=O)c1cc([N+](=O)[O-])ccc1NCCc1ccccc1	.	.	11µM*	.	.	-12
CCn1ccnc1CN1CCCC(C(=O)c2ccc3cc(OC)ccc3c2)C1 (stereo not given)	-12%	?	10µM*	?	-24%	-9
COc1ccc(Sc2ccc(-c3nc4cnccn4c3NC3CCCCC3)cc2OC)cc1	11µM*	.	-9%	.	?	4
O=[N+]([O-])c1cc(Cl)c(O)c(-[n+]2c(-c3ccccc3)cc(-c3ccccc3)cc2-c2ccccc2)c1	.	.	?	.	.	-75*
COc1ccccc1OCC(=O)Nc1sc2c(c1C(N)=O)CCC2	.	.	?	.	.	-3
O=S(=O)(c1ccc(-c2csc(-c3cccnc3)n2)cc1)N1CCOCC1	-15%	2%	-10%	?	-5%	-64*
O=C1CN(C(=O)Nc2ccccc2Cl)C(c2ccccc2)c2c(sc3c2CCCC3)N1 (stereo not given)	-11%	-23%[46.1 µM]	.	-4%[46.1 µM]	-7%	-36
Cc1ccc(S(=O)(=O)N2CCOC2CNC(=O)C(=O)NCCCN2CCOCC2)cc1 (stereo not given)	.	.	-1%	.	.	-61*
O=[N+]([O-])c1ccc(C[n+]2ccc(Cc3ccccc3)cc2)cc1	-2%	-22%	5%	-5%	?	-74*
Cc1ccc(C)c(NC(=O)C(=O)NCCCN2CCOCC2)c1	-6%	?	-8%	15%[46.1 µM]	-14%	-10

Screening data from PubChem BioAssay.
